Holding throughout (test): protein-binding microarray (PBM); PBM: ~300 nM protein, 6 mM HEPES pH 7.8, 80 mM KCl, 0.5 mM EDTA, 0.5 mM EGTA, 6% glycerol, 35 ng/ul poly-dIdC, 1% milk, 1 h, room temperature; Ap Aiptasia and Nv Nematostella (sea anemones) / Co Capsaspora / Aq Amphimedon (sponge) / Dm Drosophila / Hu human; RHD is the Rel homology domain; high values mean tight binding
Common to all, as to conditions: dsDNA, one strand shown

One test has as its target T1, GST-Ap-NF-kB RHD (Exaiptasia pallida (Aiptasia), UniProt A0A913YAJ5 2-422).
T1 sequence: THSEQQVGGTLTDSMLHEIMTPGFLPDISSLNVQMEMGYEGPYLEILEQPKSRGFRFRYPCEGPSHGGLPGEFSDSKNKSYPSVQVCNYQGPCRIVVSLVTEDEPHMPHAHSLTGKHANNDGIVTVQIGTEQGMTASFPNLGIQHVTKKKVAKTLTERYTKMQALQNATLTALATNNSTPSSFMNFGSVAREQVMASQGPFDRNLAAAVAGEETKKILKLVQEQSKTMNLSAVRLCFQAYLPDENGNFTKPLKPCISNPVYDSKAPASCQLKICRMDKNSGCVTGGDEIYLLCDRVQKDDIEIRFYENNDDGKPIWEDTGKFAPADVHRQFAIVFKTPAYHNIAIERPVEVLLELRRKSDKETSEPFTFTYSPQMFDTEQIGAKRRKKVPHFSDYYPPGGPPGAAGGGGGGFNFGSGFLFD

For test [1], the target named is T2, GST-Nv-NF-kB (Cys allele) (Nematostella vectensis, UniProt E5G601 2-411).
T2 sequence: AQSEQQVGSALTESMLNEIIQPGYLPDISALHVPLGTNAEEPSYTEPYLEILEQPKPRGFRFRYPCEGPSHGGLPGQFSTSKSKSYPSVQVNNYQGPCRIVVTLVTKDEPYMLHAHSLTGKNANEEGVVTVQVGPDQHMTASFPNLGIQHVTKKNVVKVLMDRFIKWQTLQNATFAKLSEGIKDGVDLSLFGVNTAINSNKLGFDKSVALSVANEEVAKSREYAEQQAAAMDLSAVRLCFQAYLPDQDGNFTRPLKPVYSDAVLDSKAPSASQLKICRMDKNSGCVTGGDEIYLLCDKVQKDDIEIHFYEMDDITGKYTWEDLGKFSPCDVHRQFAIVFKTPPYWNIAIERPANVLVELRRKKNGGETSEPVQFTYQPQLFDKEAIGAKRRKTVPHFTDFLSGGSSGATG

For test [2], the target named is T3, GST-Nv-NF-kB (Ser allele) (Nematostella vectensis, UniProt A7UNT2 2-411).
T3 sequence: T2 sequence with Q21R, C66S, S207N, E215Q, V217A, E225K, A268E, D399E

The next test has as its target T4, GST-Co-NF-kB (Capsaspora owczarzaki, UniProt F1ARL5 200-546).
T4 sequence: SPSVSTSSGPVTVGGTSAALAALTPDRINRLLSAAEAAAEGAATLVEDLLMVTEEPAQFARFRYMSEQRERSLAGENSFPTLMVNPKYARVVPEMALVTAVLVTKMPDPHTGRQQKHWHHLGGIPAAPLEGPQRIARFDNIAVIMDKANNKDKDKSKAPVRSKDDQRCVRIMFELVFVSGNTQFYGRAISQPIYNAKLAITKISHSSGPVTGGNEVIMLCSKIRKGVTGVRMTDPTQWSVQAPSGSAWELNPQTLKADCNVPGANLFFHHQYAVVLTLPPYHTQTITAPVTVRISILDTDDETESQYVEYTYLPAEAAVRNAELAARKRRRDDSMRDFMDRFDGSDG

The target of another test is T5, GST-Dm-Relish (Drosophila melanogaster, UniProt Q94527 99-473).
T5 sequence: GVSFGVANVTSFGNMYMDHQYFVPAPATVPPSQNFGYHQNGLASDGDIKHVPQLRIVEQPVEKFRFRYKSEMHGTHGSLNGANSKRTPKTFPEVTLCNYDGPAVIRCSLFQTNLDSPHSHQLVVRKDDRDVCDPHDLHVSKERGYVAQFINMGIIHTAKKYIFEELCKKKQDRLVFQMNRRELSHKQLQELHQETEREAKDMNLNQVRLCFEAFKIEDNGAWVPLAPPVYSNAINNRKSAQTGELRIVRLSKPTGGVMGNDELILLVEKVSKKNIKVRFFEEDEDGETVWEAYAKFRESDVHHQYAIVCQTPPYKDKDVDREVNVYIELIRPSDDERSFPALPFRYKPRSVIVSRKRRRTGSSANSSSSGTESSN

The next test concerns the target T6, GST-Aq-NF-kB (Amphimedon queenslandica, UniProt A9Y5G7 2-389).
T6 sequence: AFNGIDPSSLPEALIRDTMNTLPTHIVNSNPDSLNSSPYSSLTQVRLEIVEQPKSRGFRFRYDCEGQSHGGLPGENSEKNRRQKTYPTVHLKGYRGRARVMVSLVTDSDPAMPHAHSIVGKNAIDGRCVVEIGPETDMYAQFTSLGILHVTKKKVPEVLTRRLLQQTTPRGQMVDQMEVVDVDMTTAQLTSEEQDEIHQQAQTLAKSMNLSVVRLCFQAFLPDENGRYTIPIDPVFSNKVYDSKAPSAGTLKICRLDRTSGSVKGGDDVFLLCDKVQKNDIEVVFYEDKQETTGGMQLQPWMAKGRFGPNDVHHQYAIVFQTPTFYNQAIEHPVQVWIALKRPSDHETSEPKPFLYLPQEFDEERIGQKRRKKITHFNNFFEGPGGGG

For another test, the target named is GST-Hu-p50 (Homo sapiens, UniProt P19838 7-356).

Where a chain is given by its changes, count along the chain named.

Chain of GST-Hu-p50 (P19838 7-356): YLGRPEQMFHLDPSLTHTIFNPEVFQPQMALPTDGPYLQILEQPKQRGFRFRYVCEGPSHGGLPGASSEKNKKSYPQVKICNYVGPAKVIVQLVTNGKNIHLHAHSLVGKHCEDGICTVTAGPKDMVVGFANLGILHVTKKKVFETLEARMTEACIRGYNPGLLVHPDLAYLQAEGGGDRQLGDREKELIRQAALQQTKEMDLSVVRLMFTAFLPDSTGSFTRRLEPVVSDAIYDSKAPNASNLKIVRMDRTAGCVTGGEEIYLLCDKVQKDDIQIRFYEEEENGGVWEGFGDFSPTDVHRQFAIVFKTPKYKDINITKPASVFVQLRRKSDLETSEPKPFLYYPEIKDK

Take “CCGATTAACATCAAAAAAGTCCCTGATGTTAATCGGGTCTTGATTCGCTTGACGCTGCTG”: the binding signal stood at 8.8 z-score with GST-Ap-NF-kB RHD; 11.6 z-score in test [1]; 11.5 z-score in test [2]; 2.41 z-score with GST-Co-NF-kB; 9.77 z-score with GST-Dm-Relish; 8.92 z-score with GST-Aq-NF-kB. In addition, the binding signal with GST-Hu-p50 amounted to 7.77 z-score.

For the sequence “CCGATTAACATCAATCTCCCCCCTGATGTTAATCGGGTCTTGATTCGCTTGACGCTGCTG”, the binding signal with GST-Ap-NF-kB RHD was 7.54 z-score; in test [1] it was 5.24 z-score; in test [2] it was 7.29 z-score; with GST-Co-NF-kB it was 8.72 z-score; in the test with GST-Dm-Relish, 4.23 z-score; in the test with GST-Aq-NF-kB, 5.63 z-score. The binding signal in the test with GST-Hu-p50 turned out to be 6.63 z-score.

In the case of “CCGATTAACATCACTAGTCCCCCTGATGTTAATCGGGTCTTGATTCGCTTGACGCTGCTG”, the binding signal in the test with GST-Ap-NF-kB RHD stood at 4.7 z-score; in test [1], 3.39 z-score; in test [2] it was 3.45 z-score; in the test with GST-Co-NF-kB, 3.98 z-score; in the test with GST-Dm-Relish, 2.58 z-score; with GST-Aq-NF-kB, 3.81 z-score. The sequence further came in with a binding signal with GST-Hu-p50 of 3.46 z-score.

In the case of “CCGATTAACATCAAAAGATCCCCTGATGTTAATCGGGTCTTGATTCGCTTGACGCTGCTG”, the binding signal with GST-Ap-NF-kB RHD was determined as 8.32 z-score; in test [1], 8.42 z-score; in test [2], 9.3 z-score; in the test with GST-Co-NF-kB, 5.39 z-score; with GST-Dm-Relish, 9.75 z-score; with GST-Aq-NF-kB, 7.5 z-score. In the test with GST-Hu-p50, this sequence showed a binding signal of 6.41 z-score.

Consider “CCGATTAACATCAGGAATTTCCCTGATGTTAATCGGGTCTTGATTCGCTTGACGCTGCTG”, for which the binding signal was determined as 6.77 z-score in the test with GST-Ap-NF-kB RHD; 10.1 z-score in test [1]; 6.94 z-score in test [2]; 4.93 z-score with GST-Co-NF-kB; 5.72 z-score in the test with GST-Dm-Relish; 10.8 z-score with GST-Aq-NF-kB. The binding signal in the test with GST-Hu-p50 amounted to 6.03 z-score.

As for “CCGATTAACATCAAGATTTTCCCTGATGTTAATCGGGTCTTGATTCGCTTGACGCTGCTG”, the binding signal with GST-Ap-NF-kB RHD was determined as 4.58 z-score; in test [1], 6.22 z-score; in test [2] it was 7.42 z-score; with GST-Co-NF-kB, 5.04 z-score; in the test with GST-Dm-Relish, 1.5 z-score; in the test with GST-Aq-NF-kB, 5.78 z-score. The sequence further came in with a binding signal with GST-Hu-p50 of 4.29 z-score.

On to “CCGATTAACATCACCGTGGGAAATGATGTTAATCGGGTCTTGATTCGCTTGACGCTGCTG”, for which the binding signal came out at 1.9 z-score with GST-Ap-NF-kB RHD; 2.4 z-score in test [1]; 2.68 z-score in test [2]; 3.18 z-score with GST-Co-NF-kB; 1.32 z-score in the test with GST-Dm-Relish; 1.95 z-score with GST-Aq-NF-kB. The sequence further gave a binding signal in the test with GST-Hu-p50 of 2.29 z-score.

Consider “CCGATTAACATCAGACTTTCCCCTGATGTTAATCGGGTCTTGATTCGCTTGACGCTGCTG”, for which the binding signal was determined as 6.18 z-score with GST-Ap-NF-kB RHD; 7.69 z-score in test [1]; 8.83 z-score in test [2]; 7.36 z-score in the test with GST-Co-NF-kB; 4.9 z-score in the test with GST-Dm-Relish; 6.81 z-score in the test with GST-Aq-NF-kB. The sequence also yielded a binding signal with GST-Hu-p50 of 5.61 z-score.

For the sequence “CCGATTAACATCAAGGGGGAAATTGATGTTAATCGGGTCTTGATTCGCTTGACGCTGCTG”, the binding signal in the test with GST-Ap-NF-kB RHD stood at 7.69 z-score; in test [1], 8.6 z-score; in test [2] it was 10.5 z-score; with GST-Co-NF-kB, 8.86 z-score; in the test with GST-Dm-Relish, 5.87 z-score; with GST-Aq-NF-kB, 7.06 z-score. Also, the binding signal in the test with GST-Hu-p50 is 7.51 z-score.

As to “CCGATTAACATCAGGGGAAATGATGATGTTAATCGGGTCTTGATTCGCTTGACGCTGCTG”, the binding signal with GST-Ap-NF-kB RHD is 5.75 z-score; in test [1], 6.87 z-score; in test [2], 9.61 z-score; with GST-Co-NF-kB, 7.35 z-score; with GST-Dm-Relish, 2.27 z-score; with GST-Aq-NF-kB it was 4.43 z-score. For the same sequence, the binding signal with GST-Hu-p50 was found to be 5.37 z-score.

On to “CCGATTAACATCACTATTCCCCCTGATGTTAATCGGGTCTTGATTCGCTTGACGCTGCTG”, for which the binding signal with GST-Ap-NF-kB RHD is 5.37 z-score; in test [1], 6.24 z-score; in test [2], 7.08 z-score; with GST-Co-NF-kB it was 7.68 z-score; with GST-Dm-Relish it was 3.2 z-score; in the test with GST-Aq-NF-kB, 4.96 z-score. The binding signal in the test with GST-Hu-p50 worked out at 5.82 z-score.

As to “CCGATTAACATCAGGGGTTTTTATGATGTTAATCGGGTCTTGATTCGCTTGACGCTGCTG”, the binding signal in the test with GST-Ap-NF-kB RHD is 8.01 z-score; in test [1], 8.52 z-score; in test [2] it was 7.26 z-score; in the test with GST-Co-NF-kB, 2.38 z-score; with GST-Dm-Relish, 8.58 z-score; with GST-Aq-NF-kB, 7.14 z-score. Further, the binding signal in the test with GST-Hu-p50 worked out at 7.21 z-score.

The values above are taken from article PMC5700166.
